Measurements as given in PubChem BioAssay AID743279 (National Center for Advancing Translational Sciences (NCATS), 2014).
Hit rate of the full screen: of about 360,000 compounds, about 17,000 (4.7%) were called active. About 5% were inconclusive and are not listed. No stated cut-off is given here; in the data, active means activity change below about -50%; inconclusive means mostly about -30% to -49%; inactive means weaker than that. The full list was thinned out, with actives kept by preference.

Test: qHTS for Inhibitors of Inflammasome Signaling: IL-1-beta AlphaLISA Primary Screen
Conditions: THP-1 LPS/ATP IL-1B secretion, 16 h; at 57.5 µM, active compounds read low
Procedure, shortened: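 THP-1 cells pretreated 1 hr with compounds (up to 57.5 uM final), then stimulated with LPS (250 ng/mL final) plus ATP (1.25 mM final); secreted IL-1B measured by AlphaLISA after 16 hr, decreased signal indicating inhibition.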
On the % scale 0 is the no-effect control and ±100 the full control effect.

Compound	activity change
C[C@H]1CN([C@@H](C)CO)C(=O)CCCn2cc(nn2)CO[C@@H]1CN(C)S(=O)(=O)c1ccc(-n2cccn2)cc1	-21.5% (inactive)
NS(=O)(=O)c1ccc(CNC(=O)c2cccc(S(=O)(=O)N3CCc4ccccc43)c2)cc1	-11.1% (inactive)
COc1cc(CCC(=O)N2CCN(c3ccccc3Cl)CC2)cc(OC)c1OC	7.36% (inactive)
COc1cccc(-c2cc3nc4c(c(N5CCC6(CC5)OCCO6)n3n2)CCCC4)c1	-96.1% (active)
CCN1CCN(c2sc(S(C)(=O)=O)nc2S(=O)(=O)c2ccc(Cl)cc2)CC1	-97.8% (active)
O=C(Nc1ccc(F)cc1)C(CCc1ccccc1)N1CCN(CC(=O)N2CCCC2)CC1 (stereo unspecified)	-1.84% (inactive)
CC1CCN(C(=O)c2ccccc2NC(=O)Cc2ccccc2)CC1	29.6% (inactive)
CCc1ccc(/C=C2\SC(N3CCOCC3)=NC2=O)cc1	-62.4% (active)
CC1(C)OC(=O)C2=C(CC(c3ccccc3)OC2CCc2ccccc2)O1 (stereo unspecified)	-7.82% (inactive)
CC(C)(C)NC(=O)CN(Cc1cccs1)C(=O)CNS(=O)(=O)c1ccccc1	-55.8% (active)
CCCCn1nnnc1C(c1ccccc1)N1CCN(c2ccccc2OC)CC1 (stereo unspecified)	-1.89% (inactive)
CCCCc1c(-c2ccc(Br)cc2)ncn1CCc1ccccc1OC	-93.2% (active)
Cc1nn(-c2ccccc2)c2c1C(=O)NC(=O)C(C)(C)C2	-17.4% (inactive)
CCN(CC)S(=O)(=O)c1ccc(N2CCOCC2)c(NC(=O)C(C)Oc2ccc(F)cc2)c1 (stereo unspecified)	-2.11% (inactive)
O=C(Nc1cccc(Br)c1)C1CC(=O)N(C2CCCC2)C1 (stereo unspecified)	15.6% (inactive)
CCOc1ccc(OCC)c(-c2c(=O)n(OCc3ccc(Cl)cc3)c3ccccc3[n+]2[O-])c1	-67% (active)
CCN(CC)CCCC(C)n1c2nc(=O)[nH]c(=O)c-2nc2cc(Cl)ccc21 (stereo unspecified)	-77.2% (active)
Cc1ccc(C2=NN(C(=O)CSc3nc(N)cc(N)n3)C(c3ccco3)C2)cc1 (stereo unspecified)	-23.3% (inactive)
Cc1cccc(S(=O)(=O)N(C)C[C@H]2OCc3cnnn3CCCC(=O)N([C@@H](C)CO)C[C@H]2C)c1	16.6% (inactive)
COc1ccc(NS(=O)(=O)c2ccc(F)cc2F)cn1	0.798% (inactive)
COc1ccc2sc(-c3ccc(N(C)C)cc3)c(-c3ccc4cc[nH]c4c3)c2c1	-13.1% (inactive)
C[C@H](CO)N1C[C@H](C)[C@H](CN(C)C(=O)c2ccncc2)OCc2ccccc2-c2c(n(C)c3ccccc23)C1=O	42.4% (inactive)
CC(=O)Oc1ccc(N(C(C)=O)S(=O)(=O)c2ccc3ccccc3c2)cc1Br	-50% (active)

Compound	activity change
Cc1ccc(C(=O)N2CCCC(c3ccccc3)=N2)cc1	-5.32% (inactive)
O=C(CN(Cc1ccc(Br)cc1)S(=O)(=O)c1ccccc1)NCc1ccncc1	-5.94% (inactive)
CCN1CCN(C(=O)N(Cc2ccc(Cl)cc2)S(=O)(=O)c2ccc(C)cc2)CC1	-3.62% (inactive)
CN(C(=O)COC(=O)c1cc(=O)[nH]c2ccccc12)C1CCCCC1	0% (inactive)
O=C1OCCOC2CCCc3oc(-c4ccccc4)c1c32 (stereo unspecified)	10.6% (inactive)
CC(C)c1ccc(CC(=O)N2CCC2(C)C(=O)NS(=O)(=O)c2ccc(C(C)(C)C)cc2)cc1 (stereo unspecified)	19.2% (inactive)
OC(c1ccccc1)(c1ccccc1)C1CCN(CCCOc2ccccc2)CC1	-28.1% (inactive)
CCNC(=O)N(CC)C[C@H]1N[C@@](CC)(C(=O)OC)[C@H]2C(=O)N(Cc3ccccc3)C(=O)[C@@H]12	36% (inactive)
Cc1ccc2nc(SCc3nnc(-c4ccccc4[N+](=O)[O-])o3)c(C#N)cc2c1	24.6% (inactive)
CCOC(=O)CSc1nc2ccc(C)cc2n2cnnc12	-55.9% (active)
O=c1[nH]c2c(c(=O)n1-c1ccccc1)CCO2	0% (inactive)
O=[N+]([O-])c1ccc2[nH]c3c(c2c1)CCCC3O (stereo unspecified)	-14.8% (inactive)
Cc1ccc([C@H]2N[C@]3(CCCN(CC4CCCCC4)C3=O)[C@H]3C(=O)N(Cc4ccccc4)C(=O)[C@@H]23)cc1	-9.33% (inactive)
CC(CCc1ccccc1)NC(=O)c1cnc(Cl)c(Cl)c1 (stereo unspecified)	12.3% (inactive)
C/C(=N\NC(=O)NC1CCCCC1)c1ccc(OC(F)F)cc1OC(F)F	-80.5% (active)
CCNC(=S)NNC(=O)C1CCN(Cc2ccccc2)CC1	-12.8% (inactive)
O=C(Nc1cccc2ccccc12)c1[nH]c(-c2ccccc2)c2c1C(=O)N(C1CC1)C2=O	-16.9% (inactive)
CCOC(=O)C1=C(N)N(c2ccc(C)cc2)C2=C(C(=O)CCC2)C1c1cccs1 (stereo unspecified)	-55.3% (active)
CCOc1ccc(CC(=O)NC2CCN(Cc3ccccc3)CC2)cc1	0% (inactive)
CCc1ccccc1NC1c2ccccc2C(=O)N1c1cccnc1 (stereo unspecified)	0% (inactive)
Cc1ccc(C(=O)C[n+]2cc(-c3ccccc3)n3c2CCCCC3)cc1	-83.1% (active)
CCc1nc2c(OCCOc3ccccc3)cccn2c1N(C=O)Cc1ccc(OC)cc1	29.8% (inactive)
COc1ccc(NC(=S)NCC2CCN(c3ccc(OC)cc3)C2)cc1 (stereo unspecified)	-82.6% (active)

Compound	activity change
CCCC(=O)Nc1nc2ccc(NC(=O)c3c(F)c(F)c(OC)c(F)c3F)cc2s1	11.7% (inactive)
Cc1[nH]c2ccccc2c1C(=O)CSCC(=O)O	10.6% (inactive)
CC(C)(C)OC(=O)N1CCC(NC(=O)c2[nH]cnc2C(=O)N[C@@H](Cc2ccccc2)C(=O)OCc2ccccc2)CC1	-58% (active)
C[C@@H]1NS(=O)(=O)c2cc(Cl)ccc2O[C@@H]1c1ccccc1	-5.88% (inactive)
Cc1nn(-c2ccc(F)cc2)c(Cl)c1/C=C(/CCC(=O)O)c1nc2ccccc2s1	19.2% (inactive)
Cc1ccccc1C(CC(=O)c1cccs1)C(C#N)C#N (stereo unspecified)	-107% (active)
CCC1CCCCN1C(=O)CSc1nc(C)cc(C)n1 (stereo unspecified)	-6.03% (inactive)
CCOP(=O)(OCC)C(Cc1ccccc1)N=C(c1ccccc1)c1ccccc1 (stereo unspecified)	-2.56% (inactive)
COc1ccc(C(=O)CCC(=O)Nc2ccc(Cl)cc2)cc1	4.81% (inactive)
COc1ccc(C(C(=O)NC2CCCCC2)N(C(=O)c2snc(C(N)=O)c2N)c2ccccc2OC)cc1 (stereo unspecified)	-4.36% (inactive)
CC(C)OCCCNc1ncnc2c1[nH]c1ccc(F)cc12	-71% (active)
CC1=C(C(=O)N(C)C)CC(CC(=O)NCCN2CCOCC2)C(=O)N1Cc1ccccc1 (stereo unspecified)	17.7% (inactive)
CC1(C(=O)NS(=O)(=O)c2ccc3ccccc3c2)CCN1C(=O)C1(c2ccc(Cl)cc2)CCC1 (stereo unspecified)	53.2% (inactive)
COc1ccc(-c2cc(NC=O)c3ncc(-c4cccc(C(=O)N(C)C)c4)n3c2)c(OC)c1	47.4% (inactive)
CC(=O)N1CCc2c(sc(NC(=O)CCS(=O)(=O)c3ccccc3)c2C#N)C1	inactive
CC(=O)c1cccc(-c2cnc3c(NC=O)cc(-c4cccc(C(=O)N(C)C)c4)cn23)c1	107% (inactive)
Nc1nc(NCc2ccccc2)n(-c2ccccc2)n1	4.19% (inactive)
COc1ccc(C(=O)COC(=O)CN2C(=O)C3CC=CCC3C2=O)c(OC)c1 (stereo unspecified)	-15.2% (inactive)
C[C@H]1CN([C@@H](C)CO)S(=O)(=O)c2ccc(Br)cc2O[C@H]1CN(C)C(=O)c1cnccn1	7.37% (inactive)
CCNC(=S)Nc1ccc(OC(F)(F)F)cc1	-1.65% (inactive)
O=C(Cc1cccc2ccccc12)NNC(=O)Nc1ccc(Cl)cc1	-50% (active)
O=C(Cn1ccc([N+](=O)[O-])n1)NCc1cccs1	5.04% (inactive)
CSc1ncc(C(=O)NCCCc2ccccc2)c(C)n1	0% (inactive)

Compound	activity change
CC(C)(C)C(=O)N1CCC[C@@]1(CO)C(=O)O	1.41% (inactive)
Cc1nn(C)c(C)c1NS(=O)(=O)c1ccc(OC(F)(F)F)cc1	63% (inactive)
O=C(Nc1cccc2ccccc12)NC1CC1	-13.6% (inactive)
COc1ccc(C(=O)C2CCCN(Cc3ccc4nonc4c3)C2)c(C)c1 (stereo unspecified)	-3.49% (inactive)
CN1C(=O)/C(=C/c2ccco2)SC1=Nc1cccc(C(=O)O)c1	18.8% (inactive)
N#Cc1ccc(/C=C2\CCn3c2nc2cc(C(=O)O)ccc2c3=O)cc1	-13.5% (inactive)
CC(C)c1ccc(N2CC(C(=O)Nc3nccs3)CC2=O)cc1 (stereo unspecified)	-0.66% (inactive)
CN1C[C@@H](CO)O[C@@H](n2cnc3c(N4CCN(CCO)CC4)ncnc32)C1	23.3% (inactive)
Cn1c(=O)c2c(nc(SCCNS(=O)(=O)c3ccccc3)n2C)n(C)c1=O	29.8% (inactive)
COc1ccc(CNC(=O)COC(=O)c2sccc2C)cc1OC	12.1% (inactive)
O=C(NC1CCN(Cc2ccccc2)CC1)c1ccc(Oc2cc(Cl)cc(Cl)c2)o1	-70.1% (active)
CCCN(CCC)CC(O)COc1ccccc1C(=O)Nc1ccccc1 (stereo unspecified)	-6.43% (inactive)
C[C@H]1CN([C@@H](C)CO)C(=O)CCCn2cc(nn2)CO[C@@H]1CN(C)S(=O)(=O)c1ccc(-c2ccccc2)cc1	0% (inactive)
COc1ccc(NC(=O)CN(C)C(=O)c2cc(C)oc2C)cc1	24% (inactive)
Cc1cccc(N(CC(=O)N=Nc2c(O)[nH]c3ccccc23)S(C)(=O)=O)c1C	19.5% (inactive)
COCCCNC(=O)CNC(=S)N(Cc1cc(OC)c(OC)c(OC)c1)C1CCCC1	7.84% (inactive)
CN(CC(=O)Nc1cccc(F)c1)C(=O)C1=COCCO1	2.81% (inactive)
Oc1c(CN2CCOCC2)ccc(CN2CCOCC2)c1O	14.4% (inactive)
CN1OC[C@@H]2CN(S(=O)(=O)c3cccc(C(F)(F)F)c3)[C@H](c3ccc(-c4cc5ccccc5o4)cc3)C[C@@H]21	-0.573% (inactive)
O=C(Nc1cc(S(=O)(=O)N2CCCCC2)ccc1Cl)C1COc2ccccc2O1 (stereo unspecified)	-6.17% (inactive)
Cc1ccc(NC(=O)CN(C)C(=O)c2cccc(S(=O)(=O)N3CCCC3)c2)cc1	8.98% (inactive)
CCn1c(/C=C/c2ccc([N+](=O)[O-])o2)nc2ccccc2c1=O	-95.2% (active)
